Experimental data published in PubChem BioAssay AID1508600 (Functional Genomics Laboratory (NCATS/FGL), 2020).
Among all 53,000 sequences or so, about 3,700 (7%) were called active. The entries come from a sample that favours actives as a whole. A number with no mark means an inactive call.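 Rule for the calls: active = gene knockdowns whose robust z-score for IL-1 alpha signal is at least 2 or at most -2, so actives lie on both sides; inactive = the rest.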

assay: Components of the Cytosolic LPS Sensing Pathway: Gene Identification via Genome-wide siRNA Screen; conditions: RAW264.7 macrophages, IL-1a HTRF, actives lie on both sides, screened at 100 nM (by protocol), cells primed 5 h with Pam3CSK4 first;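 note: robust z of the log signal after scaling to non-targeting control siRNA wells of the plate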
In short: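 Cells (RAW264.7, 1×10^4 per well) were transfected with siRNA at 100 nM and cultured 48h at 37 degrees C. Pam3CSK4 was added for 5 hours; LipidA transfection followed for 24 hour. IL-1a was then measured by HTRF.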

Sequence | z-score
GGGAUGACUUGGAGUCUCUTT against Csnk1d | -0.0473
GGUUUUCUAUGGAAGAGAUTT against Igdcc4 | 0.835
GCCUAACCUGGUAUCCCAGTT against Zfp92 | -1.03
GGUGACAAAGGUGUUAGAATT against Itpkc | -0.252
GGUGUUUGUUCGGAAGCUCTT against Pes1 | -0.345
CCAUUCCAAAGGUAUUAGCTT against Olfr619 | -0.244
GCGAAGUUACUACAGACGUTT against Slc39a1 | -0.124
GGUGGUGAAUAUGAUGAUATT against Tsr1 | -0.712
CGGGUGAUGCCUAUGUCAUTT against Gsn | 0.837
GGACCAUGUGAUAAUAUCGTT against Als2 | -0.599
GGUGGCCAUUCUUCUGUUCTT against Dynll1 | 2.19 (active)
GCGAUCCUCUCUACUUAACTT against Eno4 | -1.49
GGAAACCAAAGAUAAACUCTT against Ccdc186 | 0.726
GGUGAUUCGUCAGAAGCUGTT against Gpr84 | -0.61
GGAAUGACAAGAUUAUUGUTT against Ercc3 | 0.157
GGAUCCUCUCAUUAAGAAATT against Gabra1 | -1.15
GGACAAAAGACAAUCGAGATT against Parp2 | -0.273
GGAUGGAGAGAUAAGAAAATT against Lmntd1 | -0.572
GGAUCCAGAUACUCCCAAGTT against Camp | -1.08
GGCGGUGUUUUACUACAAGTT against Capn7 | 3.99 (active)
GGUUCCUUUAACUUUGGUUTT against A730089K16Rik | 2.18 (active)
GGCGAAGAUUGAAAAAUGCTT against Ube3c | -0.407
GGCGUGAACCAAACAGACUTT against Calcrl | -0.604

Sequence | z-score
CCCAAUACAUGAGCUUCUGTT against Ch25h | -0.209
GGUGCUUGGGAAUUUUGAUTT against Gpsm2 | 2.31 (active)
GGAUUGAAGCAGGCAGCUUTT against Purb | -0.787
GCCAAUUGGUUCCCUGUAATT against 1700034E13Rik | -3.04 (active)
GGAAGAAGACUCAGAAAGUTT against Prkag2 | 1.43
GCCUUACUGGGUUACUUGUTT against Cdkn2d | 3.22 (active)
GGGUGAGAUAAUUGAAAAGTT against Slc12a6 | 0.607
GCAAUAAUGGCAAUUACGGTT against Slc35f4 | 1.13
GGCAGGAAAUUCAUUUUAATT against Zfy2 | -1.43
GGAAAAAACCACGAUUGAGTT against Pecam1 | -0.434
CGACAAGCUGUACCUCUACTT against Rfx5 | 3.41 (active)
CCUAGAAAAGUCAUUGUCATT against 3010003L21Rik | -2.08 (active)
GCAGGAUUCAAAGAUCUAATT against Kbtbd8 | -0.587
GGCUUAGUAUGUUGUAUUCTT against Fam241b | 0.189
CCCAAGAAACUUCGCUUCCTT against Ehmt1 | -0.551
GGCUGUAUCCUGACAGCAATT against Olfr231 | 0.213
GCGACAAGAGGCUUUAGCATT against Selenos | 0.692
GGCACCAAGCUCGAUGAUGTT against Sh3gl2 | -1.41
GGUGACUUGGAAGAGCCCATT against Il1rapl2 | -0.637
GCCAAAUCUACUGUUAUUUTT against Fam174a | 1.06
CGAGAGUGAUGCGCAUUUCTT against Sf3b5 | -3.04 (active)
GCAAACGGACACUUGGAAUTT against Hmx1 | -0.9
GGCACUGUGGUGUAAAUCCTT against Nnt | -1.53

Sequence | z-score
GGAGAGGAAAAUUGUAUUUTT against Alox12 | -0.037
GGAUUCAAGCAUCGGAUUGTT against Adamts6 | 1.11
CCGCACAGACCAUAGUAGATT against Pudp | 0.261
GAACUUUGCCAUUGAUUUGTT against Ndufs6 | 1.63
GGUUGAAGGAGUGUUUUAUTT against Rtcb | 2.09 (active)
GGCACUACCACAAGUAUAGTT against 1700073E17Rik | 0.0893
GGAAGAAUCUGUUACUUUUTT against Rad1 | -0.693
GGUUUUAUGAGAAAGCAGATT against Ogfod1 | 0.0298
GGCGGAGGAAGAGUUCAACTT against Atp6v1e2 | -0.393
GCCUGUUAUAUGUGGCCUUTT against Olfr1352 | 0.673
GAUGGUCCAGAGCGACUUCTT against Pou3f3 | 2.14 (active)
GGAAAUAAUGUUACUGACATT against Zfp445 | -0.178
GGAUAUGAACAAUAGCAUATT against Kcna1 | 2.2 (active)
GCUCUUGAAAUUUCACUCUTT against Ide | 2.1 (active)
ACUGUUUAAUCACUGUGGUTT against Olfr891 | -0.994
GGAUGAAGGAACUAAAUAUTT against Cog3 | -2.15 (active)
CGUGAUGCUGUAAAUAGUUTT against AI606181 | -0.485
GGACGAUUCUUUUAUUUGATT against Fam78b | -1.22
GGCCAUCUAAAAAUAGUAATT against Ccdc171 | 0.707
CCUAUCGAGUGAAAGUAAATT against Abcg2 | -0.304
GGGACCAAAGGAAACUUCATT against Eif2s3y | -0.14
GCUGUUUUACCUUAAUCCCTT against Tnfsf18 | 0.601
CCUAAACUACAGGAAUUUATT against D830014E11Rik | -0.0293
